# Source: PubChem BioAssay (NCI)
# The panel holds about 83,000 compounds, 20% with a hit somewhere; the sample as a whole holds those more often.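 Results are percent growth after 48 hours of single-concentration exposure. 100 means growth as in untreated cells, lower positive values show inhibition; negative values down to -100 show cell death.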 A number with no mark means an inactive call. Activity calls are given as the source filed them. How the source made its calls: active means growth percent below 10; inactive means the rest.
# Tests used:
# Experiment in all cases: NCI-60 one-dose screen, 48 h (100 = growth as untreated, 0 = no growth, -100 = all killed)
# Conditions in all cases: 10 µM unless noted
# [1] = test system: DU-145 prostate
# [2] = test system: MALME-3M melanoma
# [3] = test system: MDA-MB-231 breast
# [4] = test system: RXF 393 renal
# [5] = test system: SF-268 CNS
# [6] = test system: SF-295 CNS
# [7] = test system: SF-539 CNS
# [8] = test system: UACC-257 melanoma
# [9] = test system: M14 melanoma
Compound,growth [1],growth [2],growth [3],growth [4],growth [5],growth [6],growth [7],growth [8],growth [9]
COc1ccc(C(=O)/C=C/c2ccc(Cl)c(Cl)c2)cc1S(N)(=O)=O,25.2%,28%,20.7%,-69.2% (active),24.6%,7.4% (active),-86.5% (active),1.95% (active),-70.9% (active)
COc1ccc(C(=O)/C=C/c2cccc(Br)c2)cc1S(N)(=O)=O,-37% (active),-33.5% (active),-65.5% (active),-80.3% (active),-39.4% (active),-81.2% (active),-95.7% (active),-80% (active),-93% (active)
O=C(NNc1nc2cc(C(F)(F)F)ccc2n2cccc12)c1cnccn1,-57.5% (active),-57.2% (active),-66.8% (active),-74% (active),-53.4% (active),-92.1% (active),-83% (active),-83.9% (active),-81.9% (active)
COc1ccc(C(=O)/C=C/c2c(F)cccc2Cl)cc1S(N)(=O)=O,-0.489% (active),12.7%,17.2%,-44.4% (active),24.4%,12.7%,-62.9% (active),12.7%,-59.4% (active)
C/C(=N\Nc1ccc(S(N)(=O)=O)cc1)c1ccc(N=Nc2c(Nc3ccccc3)[nH][nH]c2=O)cc1,13.8%,-65.9% (active),-31.3% (active),-24.1% (active),9.33% (active),5.12% (active),-77.4% (active),5.63% (active),-62.5% (active)
Cc1ccc(-c2nnc3ccc(N/N=C/c4ccccc4)nn23)cc1,75.9%,95.6%,80.1%,94.3%,57.8%,52.3%,80.8%,103%,67.3%
O=C1C(=Nc2ccc(F)c(Cl)c2)c2cccc3cccc1c23,80.3%,49.8%,59.6%,107%,68.6%,47.3%,26.8%,49%,63.2%
